# Residue numbers refer to the chain shown, from its start. In all, about 16,000 sequences were measured (“ka relative to ugcaugu”: median about 0.0091, highest 2% from about 0.032 on). Many of the other results were omitted from the sample, so the highest values are more common in it than they were.
# T1: RBFOX1 RRM (Homo sapiens, UniProt Q9NWB1 109-208)
# T1 sequence: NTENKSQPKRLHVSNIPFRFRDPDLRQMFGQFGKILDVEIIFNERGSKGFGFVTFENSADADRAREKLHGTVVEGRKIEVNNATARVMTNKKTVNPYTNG
# B1: GCUGUAU (DNA:RNA)
# RNA: GGGAGACCGGAAUUCAGAUUGUCCGCUGUAUUUAAAUCCCGUCGUAGCCACCA
# DNA 1: CAATCTGAATTCCGGTCTCCC
# DNA 2: TGGTGGCTACGACGGGATT
# B2: AUACGAU (DNA:RNA)
# RNA: B1 RNA with G25A, C26U, U27A, G28C, U29G
# DNA 1: CAATCTGAATTCCGGTCTCCC
# DNA 2: TGGTGGCTACGACGGGATT
# B3: AUUCUCC (DNA:RNA)
# RNA: B1 RNA with G25A, C26U, G28C, A30C, U31C
# DNA 1: CAATCTGAATTCCGGTCTCCC
# DNA 2: TGGTGGCTACGACGGGATT
# B4: CACCUGC (DNA:RNA)
# RNA: B1 RNA with G25C, C26A, U27C, G28C, A30G, U31C
# DNA 1: CAATCTGAATTCCGGTCTCCC
# DNA 2: TGGTGGCTACGACGGGATT
# B5: GGGGUCG (DNA:RNA)
# RNA: B1 RNA with C26G, U27G, A30C, U31G
# DNA 1: CAATCTGAATTCCGGTCTCCC
# DNA 2: TGGTGGCTACGACGGGATT
# B6: GGGUCGU (DNA:RNA)
# RNA: B1 RNA with C26G, U27G, G28U, U29C, A30G
# DNA 1: CAATCTGAATTCCGGTCTCCC
# DNA 2: TGGTGGCTACGACGGGATT
# B7: CGUACUC (DNA:RNA)
# RNA: B1 RNA with G25C, C26G, G28A, U29C, A30U, U31C
# DNA 1: CAATCTGAATTCCGGTCTCCC
# DNA 2: TGGTGGCTACGACGGGATT
# B8: CGGGUCG (DNA:RNA)
# RNA: B1 RNA with G25C, C26G, U27G, A30C, U31G
# DNA 1: CAATCTGAATTCCGGTCTCCC
# DNA 2: TGGTGGCTACGACGGGATT
# B9: GGGUACU (DNA:RNA)
# RNA: B1 RNA with C26G, U27G, G28U, U29A, A30C
# DNA 1: CAATCTGAATTCCGGTCTCCC
# DNA 2: TGGTGGCTACGACGGGATT
# B10: GGUACUC (DNA:RNA)
# RNA: B1 RNA with C26G, G28A, U29C, A30U, U31C
# DNA 1: CAATCTGAATTCCGGTCTCCC
# DNA 2: TGGTGGCTACGACGGGATT
# B11: GGGGUAC (DNA:RNA)
# RNA: B1 RNA with C26G, U27G, U31C
# DNA 1: CAATCTGAATTCCGGTCTCCC
# DNA 2: TGGTGGCTACGACGGGATT
# B12: GGGUCCG (DNA:RNA)
# RNA: B1 RNA with C26G, U27G, G28U, U29C, A30C, U31G
# DNA 1: CAATCTGAATTCCGGTCTCCC
# DNA 2: TGGTGGCTACGACGGGATT
# B13: GGGGAGA (DNA:RNA)
# RNA: B1 RNA with C26G, U27G, U29A, A30G, U31A
# DNA 1: CAATCTGAATTCCGGTCTCCC
# DNA 2: TGGTGGCTACGACGGGATT
# B14: GGGGUCC (DNA:RNA)
# RNA: B1 RNA with C26G, U27G, A30C, U31C
# DNA 1: CAATCTGAATTCCGGTCTCCC
# DNA 2: TGGTGGCTACGACGGGATT
# B15: CGGGUAC (DNA:RNA)
# RNA: B1 RNA with G25C, C26G, U27G, U31C
# DNA 1: CAATCTGAATTCCGGTCTCCC
# DNA 2: TGGTGGCTACGACGGGATT
# B16: GUACUCU (DNA:RNA)
# RNA: B1 RNA with C26U, U27A, G28C, A30C
# DNA 1: CAATCTGAATTCCGGTCTCCC
# DNA 2: TGGTGGCTACGACGGGATT
# B17: AGCUCAC (DNA:RNA)
# RNA: B1 RNA with G25A, C26G, U27C, G28U, U29C, U31C
# DNA 1: CAATCTGAATTCCGGTCTCCC
# DNA 2: TGGTGGCTACGACGGGATT
# B18: ACUGACU (DNA:RNA)
# RNA: B1 RNA with G25A, U29A, A30C
# DNA 1: CAATCTGAATTCCGGTCTCCC
# DNA 2: TGGTGGCTACGACGGGATT
# B19: UAAAUCG (DNA:RNA)
# RNA: B1 RNA with G25U, C26A, U27A, G28A, A30C, U31G
# DNA 1: CAATCTGAATTCCGGTCTCCC
# DNA 2: TGGTGGCTACGACGGGATT
# B20: GAAAAGU (DNA:RNA)
# RNA: B1 RNA with C26A, U27A, G28A, U29A, A30G
# DNA 1: CAATCTGAATTCCGGTCTCCC
# DNA 2: TGGTGGCTACGACGGGATT
# B21: AGAAACC (DNA:RNA)
# RNA: GGGAGACCGGAAUUCAGAUUGUCCAGAAACCUUAAAUCCCGUCGUAGCCACCA
# DNA 1: CAATCTGAATTCCGGTCTCCC
# DNA 2: TGGTGGCTACGACGGGATT
# B22: CUCAAUG (DNA:RNA)
# RNA: B21 RNA with A25C, G26U, A27C, C30U, C31G
# DNA 1: CAATCTGAATTCCGGTCTCCC
# DNA 2: TGGTGGCTACGACGGGATT
# B23: CGCGAUA (DNA:RNA)
# RNA: B21 RNA with A25C, A27C, A28G, C30U, C31A
# DNA 1: CAATCTGAATTCCGGTCTCCC
# DNA 2: TGGTGGCTACGACGGGATT
# B24: ACCAGGG (DNA:RNA)
# RNA: B21 RNA with G26C, A27C, A29G, C30G, C31G
# DNA 1: CAATCTGAATTCCGGTCTCCC
# DNA 2: TGGTGGCTACGACGGGATT
# B25: GUCCCCC (DNA:RNA)
# RNA: B21 RNA with A25G, G26U, A27C, A28C, A29C
# DNA 1: CAATCTGAATTCCGGTCTCCC
# DNA 2: TGGTGGCTACGACGGGATT
# B26: ACUCCAA (DNA:RNA)
# RNA: B1 RNA with G25A, G28C, U29C, U31A
# DNA 1: CAATCTGAATTCCGGTCTCCC
# DNA 2: TGGTGGCTACGACGGGATT
# B27: ACCAGAU (DNA:RNA)
# RNA: B1 RNA with G25A, U27C, G28A, U29G
# DNA 1: CAATCTGAATTCCGGTCTCCC
# DNA 2: TGGTGGCTACGACGGGATT
# B28: AAGCGUC (DNA:RNA)
# RNA: B21 RNA with G26A, A27G, A28C, A29G, C30U
# DNA 1: CAATCTGAATTCCGGTCTCCC
# DNA 2: TGGTGGCTACGACGGGATT
# B29: CAUGGGA (DNA:RNA)
# RNA: B1 RNA with G25C, C26A, U29G, A30G, U31A
# DNA 1: CAATCTGAATTCCGGTCTCCC
# DNA 2: TGGTGGCTACGACGGGATT
# B30: GUGGUCC (DNA:RNA)
# RNA: B1 RNA with C26U, U27G, A30C, U31C
# DNA 1: CAATCTGAATTCCGGTCTCCC
# DNA 2: TGGTGGCTACGACGGGATT
# B31: GUCGGCC (DNA:RNA)
# RNA: B21 RNA with A25G, G26U, A27C, A28G, A29G
# DNA 1: CAATCTGAATTCCGGTCTCCC
# DNA 2: TGGTGGCTACGACGGGATT
# B32: GUCCUUG (DNA:RNA)
# RNA: B1 RNA with C26U, U27C, G28C, A30U, U31G
# DNA 1: CAATCTGAATTCCGGTCTCCC
# DNA 2: TGGTGGCTACGACGGGATT
# B33: GGCCUUG (DNA:RNA)
# RNA: B1 RNA with C26G, U27C, G28C, A30U, U31G
# DNA 1: CAATCTGAATTCCGGTCTCCC
# DNA 2: TGGTGGCTACGACGGGATT
# B34: UUGGUUG (DNA:RNA)
# RNA: B1 RNA with G25U, C26U, U27G, A30U, U31G
# DNA 1: CAATCTGAATTCCGGTCTCCC
# DNA 2: TGGTGGCTACGACGGGATT
# B35: GGCGGCC (DNA:RNA)
# RNA: B21 RNA with A25G, A27C, A28G, A29G
# DNA 1: CAATCTGAATTCCGGTCTCCC
# DNA 2: TGGTGGCTACGACGGGATT
# B36: UUGUUCG (DNA:RNA)
# RNA: B21 RNA with A25U, G26U, A27G, A28U, A29U, C31G
# DNA 1: CAATCTGAATTCCGGTCTCCC
# DNA 2: TGGTGGCTACGACGGGATT
# B37: UUGUUGG (DNA:RNA)
# RNA: B1 RNA with G25U, C26U, U27G, G28U, A30G, U31G
# DNA 1: CAATCTGAATTCCGGTCTCCC
# DNA 2: TGGTGGCTACGACGGGATT
# B38: UUGGUCG (DNA:RNA)
# RNA: B1 RNA with G25U, C26U, U27G, A30C, U31G
# DNA 1: CAATCTGAATTCCGGTCTCCC
# DNA 2: TGGTGGCTACGACGGGATT
# B39: UCCUUGG (DNA:RNA)
# RNA: B1 RNA with G25U, U27C, G28U, A30G, U31G
# DNA 1: CAATCTGAATTCCGGTCTCCC
# DNA 2: TGGTGGCTACGACGGGATT
# B40: UUGUCCG (DNA:RNA)
# RNA: B21 RNA with A25U, G26U, A27G, A28U, A29C, C31G
# DNA 1: CAATCTGAATTCCGGTCTCCC
# DNA 2: TGGTGGCTACGACGGGATT
# B41: UUGGUCC (DNA:RNA)
# RNA: B21 RNA with A25U, G26U, A27G, A28G, A29U
# DNA 1: CAATCTGAATTCCGGTCTCCC
# DNA 2: TGGTGGCTACGACGGGATT
# Target: T1, RBFOX1 RRM
# Test: EMSA; HiTS-Eq, 1 nM pool, 10 min; buffer printed only for the single-RNA assays: 10 mM Tris pH 7.5, 150 mM NaCl, 3.4 mM EDTA, 0.001% NP-40, 30 C
# Details: tags: His6 N-terminal (pET28a); label: 5' 32P
# Summary of the method: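 Purified RbFox RRM, wild type or mutant, was incubated for 10 min in 50 µL with 1 nM of a 5′-radiolabelled RNA pool carrying 7 randomized nucleotides, whose flanks were annealed to DNA oligonucleotides, over a series of increasing protein concentrations. Unbound RNA was resolved on 8% native PAGE, cut out, reverse-transcribed, barcoded by PCR and sequenced on an Illumina HiSeq 2500. Relative association constants were derived from changes in read counts for each RNA species versus the control reaction and normalised to the cognate motif.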
row,Binder,binding signal
1,B1,0.013 KA relative to UGCAUGU
2,B2,0.00313 KA relative to UGCAUGU
3,B3,0.00179 KA relative to UGCAUGU
4,B4,0.00791 KA relative to UGCAUGU
5,B5,0.0492 KA relative to UGCAUGU
6,B6,0.0214 KA relative to UGCAUGU
7,B7,0.00584 KA relative to UGCAUGU
8,B8,0.0322 KA relative to UGCAUGU
9,B9,0.0165 KA relative to UGCAUGU
10,B10,0.032 KA relative to UGCAUGU
11,B11,0.0356 KA relative to UGCAUGU
12,B12,0.0257 KA relative to UGCAUGU
13,B13,0.0242 KA relative to UGCAUGU
14,B14,0.0259 KA relative to UGCAUGU
15,B15,0.0309 KA relative to UGCAUGU
16,B16,0.0101 KA relative to UGCAUGU
17,B17,0.00457 KA relative to UGCAUGU
18,B18,0.00677 KA relative to UGCAUGU
19,B19,0.00678 KA relative to UGCAUGU
20,B20,0.00662 KA relative to UGCAUGU
21,B21,0.00391 KA relative to UGCAUGU

row,Binder,binding signal
1,B22,0.00378 KA relative to UGCAUGU
2,B23,0.00807 KA relative to UGCAUGU
3,B24,0.00782 KA relative to UGCAUGU
4,B25,0.0163 KA relative to UGCAUGU
5,B26,0.000959 KA relative to UGCAUGU
6,B27,0.00102 KA relative to UGCAUGU
7,B28,0.00965 KA relative to UGCAUGU
8,B29,0.00261 KA relative to UGCAUGU
9,B30,0.0226 KA relative to UGCAUGU
10,B31,0.0169 KA relative to UGCAUGU
11,B32,0.0114 KA relative to UGCAUGU
12,B33,0.0328 KA relative to UGCAUGU
13,B34,0.0398 KA relative to UGCAUGU
14,B35,0.0183 KA relative to UGCAUGU
15,B36,0.0364 KA relative to UGCAUGU
16,B37,0.0248 KA relative to UGCAUGU
17,B38,0.0376 KA relative to UGCAUGU
18,B39,0.0132 KA relative to UGCAUGU
19,B40,0.0163 KA relative to UGCAUGU
20,B41,0.0262 KA relative to UGCAUGU
